# Compound activity as filed in PubChem.
# Abeta yeast res: qHTS for compounds that reverse cellular toxicity of Amyloid beta (A-beta) peptide in yeast: Primary Screen | yeast expressing A-beta42, growth rescue, OD600, 48 h; response scale: 0% DMSO, 100% iron-clioquinol control | Potency, µM (top dose mostly 46.1 µM), usual class: activators | 410,000 compounds, 0.063% hits | AID 1347071, 2019; further: potency means the concentration at half of the fitted maximal effect; nearly all actives have a fitted effect of over 55% in size
#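 Yeast A-beta toxicity model in growth medium with pinned compounds, 48 h at 30 C; growth read as absorbance at 600 nm. Normalized to FeCl3/clioquinol equimolar mix (positive) and DMSO (negative).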
# TDP43 rescue: qHTS of TDP-43 Inhibitors; TDP-43 expressing yeast growth rescue, BacTiter-Glo, 24 h; Potency, µM (highest dose often 46.1 µM), inactives show top-dose growth rescue (activation), usual class: activators; 410,000 compounds, 1.8% hits; AID 652104, 2013; further: potency means the concentration at half of the fitted maximal effect; % of control where 0% means no effect; nearly all actives have a fitted effect of over 50% in size
#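 Galactose-induced TDP-43 yeast, OD600=0.02, compound pinned; 24 hr, 30 deg C; BacTiter-Glo luminescence for growth. Inhibitors of TDP-43 toxicity read as activators.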
# LDHA inh: qHTS assay for inhibitors of human lactate dehydrogenase | purified LDHA, NADH/diaphorase-resazurin fluorescence; stronger effect = lower value | activity change, % (values are at about 110 or 230 µM) | 480,000 compounds, 0.15% hits | AID 1347041, 2019; in the data active means activity change below about -30%; inconclusive means mostly about -25% to -30%;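 further: plate controls were DMSO wells for no effect and wells without enzyme for full effect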
#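 Enzyme activity of human lactate dehydrogenase 5 (2 nM; 0.06 mM NADH, 0.2 mM pyruvate, 5 min, RT) is measured via a resazurin/diaphorase fluorescence readout of residual NADH.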
# FUS suppressor: qHTS for Suppressors of FUS Proteinopathy: Primary screen using FUS-linked yeast assay; 390,000 compounds, 0.24% hits; S. cerevisiae FUS-expressing, growth rescue, OD600, 24 h; AID 1347120, 2019; Potency, µM (doses to about 76.6 µM), hits mostly activators;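 further: potency means the concentration at half of the fitted maximal effect; plate controls were DMSO vehicle for no effect and reference control for full effect; nearly all actives have a fitted effect of over 55% in size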
#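 Read-out: OD at 600 nm after 24hr at 30C, reporting rescue of FUS-induced yeast toxicity. Cells at OD 0.005 in galactose (2%) minimal medium; compounds tested in a dilution series; CP55940 titration from 92uM final as control.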
# PTHR1 ag: qHTS for PTHR1 Agonists: Primary Screen. Parathyroid hormone/parathyroid hormone-related peptide receptor (Homo sapiens), Q03431. HEK293 GP2 PTHR1 cells, GloSensor cAMP luminescence, 1 h. Potency, µM (highest dose often 115 µM), inactives show at the top dose activation, hits mostly activators. 410,000 compounds, 0.075% hits; further: potency means the concentration at half of the fitted maximal effect; nearly all actives have a fitted effect of over 55% in size
# Target sequence (Q03431 whole entry, looked up): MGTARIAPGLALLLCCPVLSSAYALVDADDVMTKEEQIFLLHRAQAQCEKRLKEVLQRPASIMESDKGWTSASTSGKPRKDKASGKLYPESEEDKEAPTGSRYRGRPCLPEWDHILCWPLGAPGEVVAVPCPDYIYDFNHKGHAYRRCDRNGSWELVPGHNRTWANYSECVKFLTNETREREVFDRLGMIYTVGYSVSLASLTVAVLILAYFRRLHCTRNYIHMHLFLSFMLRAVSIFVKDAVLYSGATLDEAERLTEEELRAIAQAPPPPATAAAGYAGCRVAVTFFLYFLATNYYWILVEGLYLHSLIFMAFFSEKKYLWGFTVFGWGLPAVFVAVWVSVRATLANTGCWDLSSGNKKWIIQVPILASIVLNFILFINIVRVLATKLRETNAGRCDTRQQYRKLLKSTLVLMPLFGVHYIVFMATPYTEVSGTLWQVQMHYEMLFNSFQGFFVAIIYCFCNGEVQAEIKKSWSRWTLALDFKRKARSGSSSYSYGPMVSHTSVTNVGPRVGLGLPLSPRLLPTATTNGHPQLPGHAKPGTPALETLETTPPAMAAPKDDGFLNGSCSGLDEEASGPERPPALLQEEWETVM
#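 HEK-293-derived GP2 cells expressing PTHR1 and a GloSensor cAMP reporter, 3,000/well, plated overnight, given luciferin plus IBMX (each 0.5 mM as added) for 1 h at 37 °C, then compound for 1 h at 37 °C. Luminescence was read after 15 min at room temperature.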
# aSyn rescue: qHTS of alpha-syn Inhibitors | Yeast expressing alpha-synuclein, growth rescue, BacTiter-Glo, 24 h | Potency, µM (series often up to 46.1 µM), inactives show at the top dose growth rescue (activation), hits mostly activators | AID 652106, 2013 | 370,000 compounds, 0.14% hits; further: potency means the concentration at half of the fitted maximal effect; % of control where 0% means no effect; nearly all actives have a fitted effect of over 65% in size
#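 Screening used galactose-induced yeast with toxic alpha-synuclein levels, exposed to compound for 24 hr at 30 deg C. Cell growth, read with BacTiter-Glo luminescence, gave the measured signal.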
# The depositor's hits bear a star; i = inactive; ? = inconclusive; . = not tested or not shown; [ ] = another dose, or the depositor's remark. This is a sample that favours compounds with a hit; in the whole collection about 1.9% have one here. Unless noted, the call rests on the fitted dose curve; in most records, active means well fitted curve in the direction sought with a large enough effect; inconclusive means small, poorly fitted or top-dose-only effect, or another doubt; inactive means no such curve, though single readings can be large; an effect the other way counts as inactive or inconclusive.
SMILES,Abeta yeast res,TDP43 rescue,LDHA inh,FUS suppressor,PTHR1 ag,aSyn rescue
CCn1c(-c2csc3c2CCC(C)C3)n[nH]c1=S (stereo not given),i,11µM*,-1,.,-22%,9%
COc1cc(OC)c(OC)cc1/C=C1\CC(C)C/C(=C\c2cc(OC)c(OC)cc2OC)C1=O (stereo not given),i,18%,-6,25µM*,-18%,-13%
Cc1ccc(C)c(Sc2ccc(NC(=O)CCl)cc2)c1,i,8.9µM*,4,i,i,17%
CCCc1nnc2sc(-c3cc(OC)c(OC)c(OC)c3)nn12,.,.,10,.,.,.
CSc1ccccc1NC(=O)CN(C)CC(=O)Nc1ccccc1F,i,11%,-31*,.,-10%,-4%
COc1ccc(C(=O)OCc2ccccc2C#N)c(OC)c1,.,.,-2,.,.,.
CCOC(=O)c1cc(C)n(Cc2cccc(OC)c2OC)c1C,i,20µM*,8,i,-26%[57.5 µM],-15%
O=S(=O)(c1cccc(-c2csc(N/N=C/c3ccco3)n2)c1)N1CCOCC1,i,16µM*,-2,?,-36%,2%
CCOC(=O)Cn1c2ccc(C)cc2c2nc(C)sc21,i,16µM*,-1,i,i,-8%
O=C(NC(=S)Nc1cccc([N+](=O)[O-])c1)C1CCCC1,?,13µM*,1,i,-31%,-11%
O=C(CCn1nc(-c2ccccc2)c2ccccc2c1=O)Nc1ccc(Br)cc1,.,.,4,.,.,.
COc1cc2cc(CNc3ccccc3)c(=O)n(CC(=O)Nc3cc(C)cc(C)c3)c2cc1OC,i,-3%,17,25µM*,0%,9%
CCOc1ccccc1Oc1coc2cc(OC(=O)c3ccc4c(c3)OCO4)ccc2c1=O,.,.,-31*,.,.,.
C[C@]12c3[nH]c4ccc(Cl)cc4c3CCN1C(=O)[C@@H](CC(=O)NCC13CC4CC(CC(C4)C1)C3)C[C@@H]2C(=O)N1CCOCC1,i,20%,3,?,-2%,11%
Cc1ccc(NC(=O)c2c(C)nn(-c3ccccc3)c2Cl)cc1,i,13µM*,-3,i,-29%,1%
CC1c2ccsc2CCN1C(=O)CNC(=O)c1ccc(Cl)cc1 (stereo not given),.,.,3,.,.,.
O=S(=O)(c1ccccc1)N(CC(F)(F)F)c1ccc(C(O)(C(F)(F)F)C(F)(F)F)cc1,?,22µM*,-10,i,-89%,-19%
COc1cccc(C2c3[nH]c4ccccc4c3C[C@H]3C(=O)N(C4CC4)CC(=O)N23)c1 (stereo not given in full),i,21%,-4,i,-26%,0%
c1ccc2c(c1)OCCOCCOc1ccccc1OCCOCCO2,i,11µM*,-10,i,-15%,17%
O=C(COc1ccccc1)N(Cc1cccnc1)c1nc2ccc(Cl)cc2s1,i,16µM*,-2,i,-12%,.
Cc1cc(C(=O)N2CCc3c([nH]c4ccccc34)C2c2cccc(Cl)c2)nn1C (stereo not given),i,10%,0,i,10%,2%
Cc1cccc(NS(=O)(=O)c2ccc3c(c2)CC(C)N3C(=O)C2CCC2)c1C (stereo not given),i,20µM*,2,?,-37%,.
O=C(CS(=O)c1ccc(C(F)(F)F)cc1[N+](=O)[O-])Oc1ccccc1 (stereo not given),i,22µM*,13,i,-12%[57.5 µM],-16%
CCOC(=O)CSc1nc2sc(C)c(C)c2c(=O)n1N,i,-1%,0,.,-37%,1%
O=C(/C=C/c1ccccc1)Nc1cccc(Oc2ccccc2)c1,.,.,4,.,.,.
SMILES,Abeta yeast res,TDP43 rescue,LDHA inh,FUS suppressor,PTHR1 ag,aSyn rescue
Cc1cc(C(=O)CSc2ccc3c(c2)OCCO3)c(C)n1C1CC1,i,20µM*,-1,i,-38%,16%
CCOc1cc(-c2noc(N)c2C(=O)OC)cc(OCC)c1OCC,i,10%,1,.,-10%,-11%
O=C(CSCC(=O)N1CCCCC1)Nc1nc(-c2ccccc2)c(-c2ccccc2)s1,i,?,1,18µM*,-46%,-2%
O=C(Cn1nnc2sc(-c3ccccc3)cc2c1=O)Nc1ccccc1,.,.,2,.,.,.
CC(=O)NC(=S)NNC(=O)C(c1ccccc1)c1ccccc1,i,18µM*,-7,i,-11%,22µM*
CCCNC(=O)c1ccc(COc2cccc3ccccc23)o1,i,18µM*,5,i,i,-8%
CCCCn1c(SCC(=O)Nc2ccc3c(c2)OCCO3)nc2c(-c3ccccc3)c[nH]c2c1=O,.,.,3,.,.,.
COc1cccc(-c2csc(N3CCN(C(=O)Nc4ccc(F)cc4)CC3)n2)c1,i,18µM*,-4,13µM*,-95%,-4%
C=CCNC(=O)NC(=O)CN(C)Cc1ccc(C(F)(F)F)cc1,.,.,3,.,.,.
COc1cc2c(cc1OC)CN(C(=O)Nc1ccccc1Cl)CC2,i,11µM*,-5,i,i,6%
O=C1COc2ccccc2N1Cc1ccccc1Cl,i,22µM*,1,i,-7%[57.5 µM],15%
CCCCC(=O)NNC(=S)NC(=O)c1ccc(C)cc1,i,-75%,-1,i,-2%,3.5µM*
CCS(=O)(=O)n1nc(-c2ccc(Cl)cc2)nc1SC,i,16µM*,-3,i,i,0%
CCCCCCCCCCS(=O)CCO (stereo not given),.,.,9,.,.,.
COc1ccc(C(=O)c2sc(Nc3cccc(C)c3C)nc2N)cc1OC,.,.,2,.,.,.
CNc1c(NC(=O)Nc2cccc(Cl)c2)c(=O)oc2ccccc12,.,.,0,.,.,.
O=C1CC(=C2c3ccccc3-c3ccccc32)C(=O)N1CCN1CCN(c2ccccc2)CC1,i,-29%,3,40µM*,?,-1%
O=C(Nc1cccc2c1CCCC2)c1cc(Br)cnc1Cl,.,.,10,.,.,.
CC(C)(C)c1ccc(OCC(=O)NNC(=S)NC(=O)c2ccccc2[N+](=O)[O-])c(Br)c1,i,18µM*,-1,i,i,?
CC(=O)N1CCC(N(Cc2ccco2)C(=O)Nc2ccccc2C(F)(F)F)CC1,.,.,6,.,.,.
